Laboratory results: the supplement of paper PMC10981050
“And” between values parts separate entries of the source, which are not always exact repeats. Identical values can stand only once. Counter-ions that a name gives are not always drawn.

Experiments:
Assay in all cases: cell viability relative to vehicle control; higher = less cytotoxic
Settings in all cases: 10 µM
K562 = system: K562
How it was run: (§1)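 Each screen used CRISPR-edited mutant and wild-type clones from four leukaemia lines. Compounds were acoustically dispensed at a single 10 µM dose, and CellTiter-Glo luminescence was read after 48 h with the supernatant first removed. Viability was analysed in Genedata Screener and given as percent of the on-plate vehicle control.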

MARIMO = system: MARIMO
How it was run: as §1

MOLM14 = system: MOLM14
How it was run: as §1

OCI-AML2 = system: OCI-AML2
How it was run: as §1

Row | Compound | cell viability (K562; SRSF2 genotype: SRSF2 P95H/wt) | cell viability (K562; SRSF2 genotype: SRSF2 wt/wt) [%] | cell viability (MARIMO; SRSF2 genotype: SRSF2 P95H/wt) [%] | cell viability (MARIMO; SRSF2 genotype: SRSF2 wt/wt) [%] | cell viability (MOLM14; SRSF2 genotype: SRSF2 P95H/wt) [%] | cell viability (MOLM14; SRSF2 genotype: SRSF2 wt/wt) [%] | cell viability (OCI-AML2; SRSF2 genotype: P95H/wt) [%] | cell viability (OCI-AML2; SRSF2 genotype: wt/wt) [%]
1 | CCCCCCCC/C=C\CCCCCCCCCCCC(=O)O [Erucic acid] | 99.7% and 96.1% | 103 | 101 | 107 | 104 | 107 | 100 | 110
2 | O=C(O)CCCc1ccccc1 [Sodium Phenylbutyrate] | 110% and 98.8% | 105 | 100 | 109 | 96.9 | 102 | 94.8 | 100
3 | O=S(=O)(NCCSSCCNS(=O)(=O)c1cc(Cl)ccc1Cl)c1cc(Cl)ccc1Cl | 80.6% and 84.4% | 69.5 | 61 | 72.4 | 53.8 | 48.8 | 51.9 | 52.5
4 | CC(C)c1cc(-c2n[nH]c(=O)n2-c2ccc3c(ccn3C)c2)c(O)cc1O [Ganetespib (STA-9090)] | 21.6% and 26.6% | 28.1 | 31.8 | 27 | 2.31 | 2.65 | 19.4 | 21.1
5 | CC(C)(Sc1ccncc1-c1ccc(C#N)c2ccccc12)C(=O)O [Verinurad (RDEA3170)] | 102% and 101% | 102 | 105 | 104 | 95.8 | 102 | 109 | 105
6 | NC(=O)Cc1c[nH]c2ccccc12 [Indole-3-acetamide] | 97.9% and 97.4% | 107 | 98 | 100 | 92.9 | 103 | 107 | 115
7 | O=C(Cc1ccccc1)Nc1nnc(CCSCCc2nnc(NC(=O)Cc3ccccc3)s2)s1 | 81.3% and 83.7% | 88.7 | 75.9 | 72.4 | 82.9 | 91.2 | 68.5 | 78.7
8 | COc1ccc(CC(=O)Nc2nc3c(s2)CCc2ccccc2-3)cc1OC | 70.4% and 68.1% | 68.3 | 45.1 | 26.8 | 65.1 | 76.5 | 27.9 | 34.9
9 | NC(=O)/C(=C/n1cnc(-c2cc(C(F)(F)F)cc(C(F)(F)F)c2)n1)c1cncnc1 | 3.74% and 12.7% | 11.3 | 15.4 | 17.5 | 0.67 | 0.57 | 1.55 | 4.56
10 | C[N+]1(C)[C@@H]2C[C@@H](OC(=O)C(O)(c3cccs3)c3cccs3)C[C@H]1[C@@H]1O[C@@H]12 [Tiotropium Bromide hydrate] | 106% and 108% | 98.9 | 102 | 107 | 105 | 104 | 98.9 | 104
11 | O=C(c1cn(Cc2cncn2Cc2ccc(Br)cc2)cc1-c1cccc2ccccc12)N1CCOCC1 | 48.4% and 62.4% | 47.2 | 34.1 | 36.4 | 35.1 | 39.1 | 25.7 | 32.2
12 | O=C1C(=C(O)C=Cc2ccc(O)cc2)C(O)=C([C@@H]2O[C@H](CO)[C@@H](O)[C@H](O)[C@H]2O)C(=O)C1(O)[C@@H]1O[C@H](CO)[C@@H](O)[C@H](O)[C@H]1O (stereo partly specified) [Hydroxy safflor yellow A] | 90% and 88% | 84.7 | 90.1 | 97.3 | 85.4 | 87.7 | 89.7 | 104
13 | CCCCC(C=O)NC(=O)C(CC(C)C)NC(=O)C(CC(C)C)NC(C)=O (stereo unspecified) | 1.41% and 2.62% | 1.86 | 1.3 | 1.7 | 0.23 | 0.15 | 0.23 | 1.17
14 | NC(C=O)C(O)C(O)C(O)CO (stereo unspecified) [Glucosamine sulfate] | 99.5% and 102% | 100 | 101 | 105 | 104 | 108 | 104 | 104
15 | COc1cc2oc(-c3ccc(O)cc3)cc(=O)c2c(O)c1[C@@H]1O[C@H](CO)[C@@H](O)[C@H](O)[C@H]1O[C@@H]1O[C@H](CO)[C@@H](O)[C@H](O)[C@H]1O [Spinosin] | 106% | 104 | 106 | 101 | 106 | 104 | 99.2 | 100
16 | C[C@H](Oc1ccc(S(C)(=O)=O)cc1C(=O)N1CCN(c2ncc(C(F)(F)F)cc2F)CC1)C(F)(F)F | 105% and 98.9% | 95 | 97.1 | 107 | 97.3 | 105 | 101 | 104
17 | Cc1cc(C(=O)NOCCO)c(Nc2ccc(I)cc2F)n(C)c1=O | 79.1% and 88% | 84.6 | 43.3 | 36.3 | 43.5 | 28.7 | 39.4 | 42.9
18 | CN[C@@H](C)C(=O)N[C@H](C(=O)N1CCC[C@H]1C(=O)Nc1snnc1-c1ccccc1)C1CCCCC1 | 98.6% and 96.3% | 97.7 | 101 | 105 | 89.6 | 104 | 102 | 123
19 | CO[C@H]1/C=C\C=C(/C)C(=O)NC2=CC(=O)C(NCCN(C)C)=C(C[C@@H](C)C[C@H](OC)[C@H](O)[C@@H](C)/C=C(\C)[C@@H]1OC(N)=O)C2=O [17-DMAG HCl (Alvespimycin)] | 14% and 15.5% | 24 | 28.1 | 22.5 | 0.45 | 0.4 | 3.25 | 12
20 | CC(=O)c1cc([N+](=O)[O-])c(Sc2ccc(F)cc2F)s1 | 69% and 79.6% | 71 | 57.1 | 54.2 | 13.7 | 12.3 | 76.6 | 35.3
21 | CC(=O)OC1CC2(C)C(CC(O)C3C4(C)CCC(O)C(C)C4CCC32C)C1=C(CCC=C(C)C)C(=O)O (stereo unspecified) [Fusidine] | 96.3% and 99.9% | 89.4 | 97.5 | 98 | 98.9 | 96.8 | 94.2 | 99.2

Row | Compound | cell viability (K562; SRSF2 genotype: SRSF2 P95H/wt) | cell viability (K562; SRSF2 genotype: SRSF2 wt/wt) [%] | cell viability (MARIMO; SRSF2 genotype: SRSF2 P95H/wt) [%] | cell viability (MARIMO; SRSF2 genotype: SRSF2 wt/wt) [%] | cell viability (MOLM14; SRSF2 genotype: SRSF2 P95H/wt) [%] | cell viability (MOLM14; SRSF2 genotype: SRSF2 wt/wt) [%] | cell viability (OCI-AML2; SRSF2 genotype: P95H/wt) [%] | cell viability (OCI-AML2; SRSF2 genotype: wt/wt) [%]
22 | O=C(NCc1ccc(Oc2ccccc2)cc1)c1nc(-c2cc(Br)c(O)c(Br)c2)no1 | 77.6% and 72% | 66.7 | 80.5 | 91.8 | 59.8 | 84.5 | 88.4 | 81.9
23 | O=c1[nH]c(=O)c2[nH]cnc2[nH]1 [2,6-Dihydroxypurine] | 107% and 100% | 104 | 106 | 110 | 101 | 107 | 101 | 109
24 | COC(=O)/C=C/C(=O)OC [Dimethyl Fumarate] | 101% and 108% | 94.7 | 103 | 95.6 | 102 | 99.5 | 111 | 110
25 | Cc1ccc(C(=O)Nc2ccc(Oc3cc4cnn(C)c4cc3-c3cn[nH]c3)c(F)c2)c(=O)n1-c1ccc(F)cc1 | 82.9% and 87.4% | 87.2 | 88.5 | 103 | 8.56 | 12.4 | 27.6 | 31.6
26 | CC1CCCCCCCCCCCCC(=O)C1 (stereo unspecified) [Muscone] | 91.4% and 89.5% | 87.4 | 87.1 | 97.1 | 90.6 | 89.2 | 82 | 90.7
27 | NC(=O)c1ncn([C@@H]2O[C@H](CO)[C@@H](O)[C@H]2O)n1 [Ribavirin (Copegus)] | 100% and 95.1% | 90.2 | 87.2 | 97.3 | 56.2 | 24 | 99.6 | 92.5
28 | COc1cc2nccc(Oc3ccc(NC(=O)C4(C(=O)Nc5ccc(F)cc5)CC4)cc3)c2cc1OC | 9.94% and 12.3% | 20.6 | 69.1 | 66.8 | 5.29 | 5.9 | 19.2 | 28
29 | Nc1nc(Cl)nc2c1ncn2[C@@H]1O[C@H](CO)[C@@H](O)[C@@H]1F [Clofarabine] | 96.7% and 113% | 105 | 11.5 | 8.77 | 2.95 | 0.83 | 5.47 | 4.64
30 | COC(=O)N[C@H](C(=O)N1CCC[C@H]1C(=O)Nc1ccc([C@@H]2CC[C@@H](c3ccc(NC(=O)[C@@H]4CCCN4C(=O)[C@@H](NC(=O)OC)C(C)C)cc3)N2c2ccc(C(C)(C)C)cc2)cc1)C(C)C [Ombitasvir(ABT-267)] | 83.3% and 81.3% | 91 | 89.8 | 96.3 | 91.9 | 92.5 | 112 | 99.6
31 | CC(C)CCn1c(CN2CCN(C(=O)C3CC3)CC2)nc2c1c(=O)n(C)c(=O)n2C | 105% and 116% | 112 | 99.7 | 102 | 105 | 104 | 114 | 116
32 | CNc1ncc2cc(-c3cc(NC(=O)NCCC(C)(C)C)c(F)cc3C)c(C)nc2n1 | 14.9% and 29.3% | 22 | 36.9 | 34.9 | 27.2 | 23.9 | 31.7 | 34.6
33 | Cc1cccc(C)c1NC(=O)C1CCCCN1C (stereo unspecified) [Mepivacaine HCl] | 105% and 102% | 111 | 106 | 95.3 | 96.5 | 102 | 108 | 99
34 | CC[C@@]1(O)C(=O)OCc2c1cc1n(c2=O)Cc2cc3cc(O)ccc3nc2-1 [10-Hydroxycamptothecin] | 8.49% and 21.1% | 9.32 | 4.98 | 3.83 | 0.7 | 0.58 | 0.54 | 1.46
35 | C=CC(=O)N1CC(=Cc2ccc([N+](=O)[O-])cc2)C(=O)C(=Cc2ccc([N+](=O)[O-])cc2)C1 | 15.9% and 2.27% | 9.63 | 3.16 | 1.15 | 0.72 | 0.74 | 2.08 | 1.27
36 | COc1ccc2c(c1)c(C1=C(c3c[nH]c4ccccc34)C(=O)NC1=O)cn2CCCN(C)C | 84.2% and 80.9% | 74.5 | 69.8 | 85.8 | 30.9 | 25.9 | 31.8 | 49.9
37 | CC(C)OC(=O)OCOP(=O)(CO[C@H](C)Cn1cnc2c(N)ncnc21)OCOC(=O)OC(C)C [Tenofovir Disoproxil Fumarate] | 92.9% and 94.9% | 82.2 | 79.8 | 79.2 | 34.7 | 28.4 | 14.3 | 22.9
38 | OC[C@H]1O[C@@](CO)(OC[C@@]2(O[C@H]3O[C@H](CO)[C@@H](O)[C@H](O)[C@H]3O)O[C@H](CO)[C@@H](O)[C@@H]2O)[C@@H](O)[C@@H]1O [1-Kestose] | 118% and 105% | 110 | 105 | 99.2 | 99 | 110 | 106 | 112
39 | CN(C)C(=O)Nc1cccc(-c2ccc(N(C)C)cc2)c1 [Atglistatin] | 90.1% and 82.6% | 91.3 | 91.4 | 99.9 | 96.8 | 92.4 | 92.7 | 89.2
40 | CC1OC(OC2C(CO)OC(OCC3OC(OC(=O)C45CCC(C)(C)CC4C4=CCC6C7(C)CCC(OC8OCC(O)C(O)C8OC8OC(C)C(O)C(O)C8O)C(C)(CO)C7CCC6(C)C4(C)CC5)C(O)C(O)C3O)C(O)C2O)C(O)C(O)C1O (stereo unspecified) [Hederacoside C] | 101% and 93% | 95.3 | 96.9 | 101 | 97.3 | 98 | 93.5 | 106
41 | CC(C)OC(=O)C1=CN(C(=O)c2ccc(F)c(F)c2)CC(C)(C)c2c1[nH]c1ccccc21 [Turofexorate Isopropyl (XL335)] | 100% and 97.7% | 103 | 96.7 | 102 | 97 | 98.5 | 92.7 | 96.7
42 | O=C(c1ccc(F)cc1)C1CCN(CCn2c(=O)[nH]c3ccccc3c2=O)CC1 [Ketanserin (Vulketan Gel)] | 98.1% and 104% | 103 | 102 | 106 | 107 | 107 | 105 | 109
